# Sampled rows, rich in hits. Any-hit rate of the full collection: about 9.2%.
# LMNA splice mod – qHTS Assay for Modulators of Lamin A Splicing; HeLa LMNA splicing GFP/RFP minigene ratio, 48 h; Potency, µM (top dose mostly 46.1 µM), without a hit: at the highest dose ratio change, negative = inhibition, actives largely listed as inhibitors; 0.01% of 200,000 active; active = well fitted inhibition curve with a large enough effect in the signal ratio, with a control signal flat, not every such curve was filed as active; inconclusive = small, poorly fitted or top-dose-only effect, or effect the other way, or a change in a side signal; the % refers to the signal ratio; note: % is set by controls: 0 for no effect and ±100 for the full control effect
#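 Read-out is the ratio of GFP to DsRed2 object intensity, acquired by 488 nm laser-scanning cytometry on HeLa lamin A-EGFP minigene reporter cells. Compound incubation 48 hrs at 37 °C in Opti-MEM with 2% FBS; DMSO 0.5% final.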
# HPGD inh – qHTS Assay for Inhibitors of HPGD (15-Hydroxyprostaglandin Dehydrogenase); Potency, µM, for inactives: at the top dose activity change, negative = inhibition, hits mostly inhibitors; AID 894, 2007; 4.3% of 150,000 active; purified HPGD, NADH fluorescence kinetic, PGE2 substrate; note: % is set by controls: 0 for no effect and ±100 for the full control effect
# Target sequence (P15428 whole entry, looked up): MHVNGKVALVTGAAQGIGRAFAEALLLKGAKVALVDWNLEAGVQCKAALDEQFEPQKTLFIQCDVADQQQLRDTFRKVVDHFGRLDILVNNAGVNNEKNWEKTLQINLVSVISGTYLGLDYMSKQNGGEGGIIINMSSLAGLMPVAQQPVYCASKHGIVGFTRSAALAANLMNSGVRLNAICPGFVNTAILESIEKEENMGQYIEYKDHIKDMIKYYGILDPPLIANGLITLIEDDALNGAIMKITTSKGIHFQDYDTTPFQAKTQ
#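 NADH formation kinetics: reaction with 30 uM PGE2 and 1 mM NAD+ (final), 20 nM enzyme, Tris-HCl pH 8 with Tween 20, after 15 min compound preincubation at room temperature. Fluorescence change, last versus first of five reads.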
# ALDH1A1 block – qHTS Assay for Inhibitors of Aldehyde Dehydrogenase 1 (ALDH1A1). Purified ALDH1A1, NADH fluorescence, propionaldehyde substrate. Potency, µM (doses to about 75.3 µM), for the others: at the top dose activity, negative = inhibition, usual class: inhibitors. 7.3% of 220,000 active;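 note: plate controls were no enzyme wells and a reference inhibitor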
# Target sequence (P00352 whole entry, looked up): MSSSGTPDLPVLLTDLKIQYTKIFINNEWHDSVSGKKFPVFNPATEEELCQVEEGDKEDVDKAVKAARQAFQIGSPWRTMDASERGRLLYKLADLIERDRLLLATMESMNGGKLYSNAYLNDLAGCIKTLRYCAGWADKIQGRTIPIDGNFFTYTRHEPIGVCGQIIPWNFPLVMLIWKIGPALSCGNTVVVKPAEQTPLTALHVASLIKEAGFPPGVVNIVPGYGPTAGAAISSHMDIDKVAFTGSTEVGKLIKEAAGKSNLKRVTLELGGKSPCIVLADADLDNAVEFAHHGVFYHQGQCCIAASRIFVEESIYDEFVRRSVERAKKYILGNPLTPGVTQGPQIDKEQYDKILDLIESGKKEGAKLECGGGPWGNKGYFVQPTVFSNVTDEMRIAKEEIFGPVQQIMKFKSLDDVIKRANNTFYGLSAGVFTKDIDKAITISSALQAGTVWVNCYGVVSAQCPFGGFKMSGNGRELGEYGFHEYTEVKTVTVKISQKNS
# HTT aggregate – qHTS Multiplex Assay to Identify Dual Action Probes in a Cell Model of Huntington: Aggregate Formation (GFP). PC12 HttQ103-GFP aggregates, Acumen cytometry, 40 h. Potency, µM (top dose mostly 46.1 µM), without a hit: at the top dose activity change, negative = inhibition, most hits filed as inhibitors. 1.1% of 220,000 active. AID 1688, 2009; active = well fitted curve in the direction sought with a large enough effect; inconclusive = small, poorly fitted or top-dose-only effect, or another doubt; inactive = no such curve, though single readings can be large; an effect the other way counts as inactive or inconclusive; note: % is set by controls: 0 for no effect and ±100 for the full control effect; nearly all actives have a fitted effect of over 60% in size
#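 Quantitative HTS on tebufenozide-induced (100 nM) PC12 cells stably expressing polyQ103 Huntingtin exon 1–GFP. Reduction of bright GFP aggregates, detected by laser scanning cytometry after lysis, identified actives across the titration.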
# HTT ATP protect – qHTS Multiplex Assay to Identify Dual Action Probes in a Cell Model of Huntington: Cytoprotection (ATP). PC12 HTT-Q103 induced, cytoprotection, ATP luminescence, 40 h. Potency, µM (doses to about 56.4 µM), inactives show cytoprotection (ATP increase), actives largely listed as activators. 0.14% of 230,000 active; active = well fitted curve in the direction sought with a large enough effect; inconclusive = small, poorly fitted or top-dose-only effect, or another doubt; inactive = no such curve, though single readings can be large; an effect the other way counts as inactive or inconclusive; note: % of control where 0% means no effect; nearly all actives have a fitted effect of over 45% in size
#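 ATP quantification (ATPlite) reports survival of PC12 cells in which tebufenozide, 100 nM final, switches on Htt exon 1 with 103 glutamines linked to GFP; compounds are titrated.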
# KDM4E inh – qHTS Assay for Inhibitors of Human Jumonji Domain Containing 2E (JMJD2E). Potency, µM (highest dose often 57.1 µM), inactives show top-dose activity change, negative = inhibition, most hits filed as inhibitors. 1.6% of 230,000 active. AID 2147, 2009. Lysine-specific demethylase 4E (Homo sapiens), B2RXH2. JMJD2E catalytic domain, FDH-coupled NADH fluorescence (FDH is formaldehyde dehydrogenase);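 note: 0% = wells with enzyme and -100% = buffer wells without enzyme; nearly all actives have a fitted effect of over 50% in size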
# * = called active by the depositor; ? = inconclusive; . = no result given; [ ] = dose if it differs, or a comment. Unless noted, calls come from the whole dose curve; as a rule, active = well fitted inhibition curve with a large enough effect (not every such curve was filed as active); inconclusive = small, poorly fitted or top-dose-only effect, or another doubt; inactive = no such curve, though single readings can be large or run the other way. Potency is the fitted concentration of half-maximal effect.
SMILES,LMNA splice mod,HPGD inh,ALDH1A1 block,HTT aggregate,HTT ATP protect,KDM4E inh
O=[N+]([O-])c1ccc(SCCc2ccccn2)cc1,.,.,.,-12.2%[9.22 µM],0.7%[10 µM],-0.9%
CC(C)NC(=O)N1CCC2(CC1)CCN(S(C)(=O)=O)CC2,.,-5.4%,5.3%,.,-23.7%,.
CCc1cc(C(=O)c2ccc(OC)cc2)c(NC(=O)CC(C)(C)CC(=O)O)s1,.,.,.,-5.8%[9.22 µM],11.9%[10 µM],-2.5%
COc1ccc(CNc2ncnc3ccc(-c4c(C)noc4C)cc23)c(OC)c1,2.82µM*,.,19.8%,.,-59.9%,.
O=S(=O)(Cc1ccccc1)c1cnc2ccccc2n1,?,25.1µM*,?,?,32.5%,-4.4%
COc1ccccc1NS(=O)(=O)c1cc(NC(=O)c2cccs2)ccc1N1CCCC1,-15.6%,8.91µM*,12.6µM*,?,-3.4%[10 µM],?
O=C(Cn1nnc(-c2cc(C(F)(F)F)cc(C(F)(F)F)c2)n1)NNC(=S)Nc1ccc(Cl)cc1,.,.,1.26µM*,-6.9%[9.22 µM],-10.3%[10 µM],?
CCN(CC)C(=O)c1cccc(-c2ccc(OC)cc2)c1,?,14.1µM*,15.5%,1.9%,1.8%[0.074 µM],-6.3%
O=C(O)c1ccc(/C=C2\SC(=Nc3ccccc3)N(c3ccccc3)C2=O)cc1,.,.,15.8µM*,-31.2%,12.6µM*,13.7%
Cc1cc2c(c(=O)o1)[C@H](O)[C@H]1O[C@@H]1C2=O,.,.,-9.3%[13.5 µM],.,?,.
COCc1nnc(NC(=O)CSc2ccc(C)cc2)s1,-11.1%,28.2µM*,20µM*,17.0%,-2.4%,-0.1%
Cc1ccc(NS(=O)(=O)c2cc([N+](=O)[O-])ccc2NNC(=S)Nc2cccc(Cl)c2)c(C)c1,?,28.2µM*,0.282µM*,10.9%,31.1%[10 µM],?
CCOC(=O)CSc1nc2ccc(S(=O)(=O)N3CCOCC3)cc2[nH]1,-2.3%,-6.5%,-12.0%,6.8%,?,-2.1%
O=[N+]([O-])c1ccc2c(c1)c(S(=O)(=O)O)cc1nonc12,.,-14.6%,16.3%[13.5 µM],.,0.1%[10 µM],.
COCCn1c(=O)cnc2cnc(Nc3cccc(OC)c3)nc21,?,.,11.1%,.,?,.
CN1C=C/C(=C\c2cc[n+](C)c3ccccc23)c2ccccc21,.,.,?,7.08µM*,-184.4%,3.98µM*
CSc1cccc(NC(=O)c2cc3c(COC(C)=O)cnc(C)c3oc2=O)c1,13.1%[46 µM],.,.,.,.,.
O=C1C2C3C=CC(C2C(=O)N1CCCO)C1C2C(=O)N(CCCO)C(=O)C2C31 (stereo not drawn),13.9%,-11.6%,4.47µM*,-13.7%[9.22 µM],14.7%,7.1%
COc1ccc(NC(=O)c2nnn(CC(=O)Nc3cccc(C)c3C)c2N)c(OC)c1,9.3%[46 µM],.,.,.,.,.
COc1ccc(C=O)cc1COc1ccc(F)cc1F,-9.3%,31.6µM*,8.91µM*,-2.0%[9.22 µM],-32.7%,-7.6%
Cc1cc(SCC(=O)OCC(=O)N2CCN(C(=O)c3ccco3)CC2)c(C)cc1Br,7.7%,-12.7%,31.6µM*,-11.8%,-25.7%[10 µM],-7.0%
Cc1sc2ncnc(NC3CCN(Cc4ccccc4)CC3)c2c1C,?,.,1.8%,7.08µM*,2.1%[10 µM],6.8%
N#CN(Cc1ccccc1)Cc1ccccc1,.,.,39.8µM*,-3.6%[9.22 µM],2.8%[10 µM],-12.6%
Cc1ccc(Cn2c(SCC(C)C)nc3c2c(=O)n(C)c(=O)n3C)cc1,9.1%,-25.4%,2µM*,0.2%,11.4%[1.9 µM],3.1%
C1CCC(C(C[C@@H]2CCCCN2)C2CCCCC2)CC1,?,-0.7%,?,.,-21.8%[40.3 µM],0.8%[25.5 µM]
SMILES,LMNA splice mod,HPGD inh,ALDH1A1 block,HTT aggregate,HTT ATP protect,KDM4E inh
Cc1ccc(-c2[nH]ncc2/C=N/n2c(COc3ccccc3)nc3ccccc3c2=O)cc1,?,-15.1%,1.6%,3.1%,-22.5%[10 µM],-2.3%
CCOC(=O)C1CCN(Cc2ccc(F)cc2)CC1,-3.6%,-0.3%,-8.1%,-18.5%,32.6%[10 µM],-3.4%
CCS(=O)(=O)Nc1ccc(Cc2ccc(NS(=O)(=O)CC)cc2)cc1,?,5.62µM*,1.7%,?,2.5%[10 µM],-2.4%
O=C(Cc1ccccc1[N+](=O)[O-])Nc1nccs1,.,.,.,10.6%[9.22 µM],30.2%[10 µM],-7.9%
S=c1nc[nH]c2c1[nH]c1ccccc12,-3.2%,25.1µM*,14.1µM*,4.4%,2.4%[10 µM],?
CC1CCN(S(=O)(=O)c2ccc(C(=O)NNC(=O)C3CC3)cc2)CC1,.,.,2.2%,-7.5%[9.22 µM],-11.6%[10 µM],-7.0%
CC(C)(C)c1[nH]nc2c1C(C1C=CCCC1)C(C#N)=C(N)O2 (stereo not drawn),-5.8%,-3.9%,?,26.2%[9.22 µM],-1.5%,7.6%
Cc1ccc(-c2nc3ccccc3s2)cc1NC(=S)NC(=O)c1ccccc1,-2.5%,-12.1%,10µM*,15.5%,-48.8%,-13.5%
CC(C)(C)C(=O)N1CCN(c2nc3ccccc3o2)CC1,.,.,6.1%,-7.1%,-21.7%,-0.2%
Nc1ccc(SC(F)(F)F)cc1,7.1%[46 µM],.,20µM*,21.8%,-14.7%[10 µM],?
COc1ccc(C(=O)NN2CC(O)=C(c3nc4ccccc4n3C)C2=N)cc1OC,-6.8%,-8.2%,-0.5%,-17.3%,?,1.8%
O=C(CCC(=O)Nc1ccc(F)cc1)N/N=C/c1c[nH]c2ccccc12,0.8%[46 µM],.,6.4%,6.9%,-31.0%,0.5%
O=C(CSc1nnnn1C1CCCCC1)NCc1cccs1,-7.5%[46 µM],.,-4.0%,7.8%[9.22 µM],14.3%[10 µM],5.6%
CC(=O)c1ccc(OCC(C)C)c(CC(C(N)=O)C(N)=O)c1,6.0%,-10.4%,9.6%,12.7%,-7.0%,6.7%
Cn1cc(C(=O)N/N=C/C2=C(N3CCOCC3)C(=C\c3ccccc3)/CC2)ccc1=O,-0.9%,-4.3%,-10.3%,13.7%,12.8%[0.074 µM],-0.3%
c1nnn(C23CC4CC(CC(C4)C2)C3)n1,-9.7%,-4.6%,12.3%,12.3%,4.9%[10 µM],2.9%
O=C(CCC(=O)Nc1ccc(F)cc1)N/N=C/c1ccccc1O,?,.,1.3%,?,-40.8%,25.1µM*
CCOC(=O)CCCCC(=O)c1[nH]c(=O)[nH]c1CSc1nnc2c3ccccc3n(C(C)C)c2n1,-12.6%,?,12.6µM*,-8.9%,.,-7.4%
Cc1cc(SCC(=O)NC(=O)NCc2ccco2)nc2ccccc12,?,-22.9%,?,18.6%,-52.6%,1.3%

# Screening results from PubChem.
